Data on 40 molecules can be found in PubChem BioAssay (Tox21).

Active and inactive are the calls of the source. Calls come from the whole dose curve; as a rule, active = well fitted curve in the direction sought with a large enough effect in the repeat runs; inconclusive = weak or mixed curves; inactive = flat fitted curve, though single readings scatter.

This test in a line: qHTS assay to test for compound auto fluorescence at 590 nm (red) in HEK293 cell free culture (AID 720683). Particulars: cell-free medium autofluorescence, Ex540/Em590 red; series mostly up to 91.3 µM. The text has this:
U.S. Tox21 Program National Center for Advancing Translational Sciences [NCATS] NIH Chemical Genomics Center [NCGC] U.S. Environmental Protection Agency [EPA] National Institutes of Environmental Health Sciences [NIEHS] National Toxicology Program [NTP] U.S. Food and Drug Administration [FDA] Tox21 Assay Overview: Compound auto fluorescence often interferes with screening of the compound library against various biological targets and signaling pathways. Some of these compounds may have fluorophoric properties. Such properties may interfere with the assay outputs resulting in false positives and/or negatives. To decrease such complications and ensure the compound activities are relevant in terms of biological response, the Tox21 10K compound library was screened for auto fluorescence. From the fluorophores used as reporter signals in our screening assays, the auto fluorescence equivalencies of compounds against three fluorophores have been evaluated: Triamterene, Fluorescein and Rose Bengal sodium for blue, green and red fluorescence, respectively. The fluorescence intensities were measured using Excitation/Emission wavelengths at 405/460nm, 485/535nm and 540/590nm for blue, green and red labels, respectively. This assay includes the red fluorescence data.
Tox21 Assay Protocol Summary: 5 uL of culture medium (DMEM containing 10% FBS) per well was dispensed into black wall/clear bottom 1536-well plates using a Multidrop Combi Dispenser (ThermoFisher Scientific, Waltham, MA). After 23 nL compound or DMSO vehicle was transferred into assay plate by a pintool work station (Kalypsys, San Diego, CA), fluorescence intensities in the assay plates were measured by an Envision (PerkinElmer, Shelton, CT) plate reader using three labels for measuring blue, green and red fluorescence at […] 460, 535 and 590nm respectively.
For orientation: qHTS replaces the single test concentration by a dilution series.
As for `OCCOCCOCCOCCOCCO`, the call was inactive. The value for `c1cnc2c(c1)ccc1cccnc12` was “inactive”. The value for `C[Si](C)(C)N[Si](C)(C)C` was “inactive”.

In the case of `CC(C)(CO)CO`, the outcome was inactive.

In the case of `CS(=O)(=O)c1ccc(Cl)cc1`, the molecule was called inactive.

`O=C1OC(=O)c2c(Cl)c(Cl)c(Cl)c(Cl)c21`: the result was inactive. Take `CCOC(=O)c1ccc(O)cc1`: the molecule was called inactive. Consider `CC(=O)OC/C=C(\C)CCC=C(C)C`, for which the molecule was called inactive. The value for `CC(C)c1ccc(C(C)C)cc1` was “inactive”; that for `CCN(CC)CCNC(=O)c1ccc(N)cc1` was “inactive”; that for `CC/C=C(\C(=O)N[C@@H]1C(=O)N2C(C(=O)OCOC(=O)C(C)(C)C)=C(COC(N)=O)CS[C@H]12)c1csc(N)n1` was “inactive”.

In the case of `COc1ccc2cc3[n+](cc2c1OC)CCc1cc2c(cc1-3)OCO2`, the molecule was classed as inactive. For `OC1CCCCC1`, the outcome was inactive. The value for `CC/C(C)=N/O` was “inactive”. The value for `Cc1cc(C)c(O)c(C)c1` was “inactive”. The value for `Cc1nnc(NS(=O)(=O)c2ccc(N)cc2)s1` was “inactive”. Turning to `CC(=O)OCc1ccc2c(c1)OCO2`, the molecule was called inactive. To `CC(=O)OC[C@H]1O[C@@](COC(C)=O)(O[C@H]2O[C@H](COC(C)=O)[C@@H](OC(C)=O)[C@H](OC(C)=O)[C@H]2OC(C)=O)[C@@H](OC(C)=O)[C@@H]1OC(C)=O` belongs “inactive”. To `O=C1CCCCCCCCCCC1` belongs “inactive”; to `CC(=O)c1nccs1`, “inactive”; to `COc1cc(NC(=O)CC(C)=O)c(OC)cc1Cl`, “inactive”. The value for `CN1Cc2c(N)cccc2C(c2ccccc2)C1` (stereo not given) was “inactive”; that for `CCCCCNCCCCC` was “inactive”. Turning to `CCCCCCCCCCCC(=O)N(C)CC(=O)O`, the outcome was inactive.

In the case of `OB(O)O`, the molecule was classed as inactive.

`OCC(O)CS` (stereo not given): the molecule was classed as inactive. To `Oc1ccc(Cc2ccccc2O)cc1` belongs “inactive”. To `Cc1ccc(Cl)cc1` belongs “inactive”; to `N#CCC(=O)O`, “inactive”; to `CCOC(=O)CC(=O)OCC`, “inactive”. With `CC1(C)[C@@H](O[C@H]2O[C@H](C(=O)O)[C@@H](O)[C@H](O)[C@H]2O[C@@H]2O[C@H](C(=O)O)[C@@H](O)[C@H](O)[C@H]2O)CC[C@]2(C)[C@H]3C(=O)C=C4[C@@H]5C[C@@](C)(C(=O)O)CC[C@]5(C)CC[C@@]4(C)[C@]3(C)CC[C@@H]12`, the molecule was classed as inactive. In the case of `COc1ccccc1[N+](=O)[O-]`, the call was inactive.

As for `CO[Si](CCCNCCN)(OC)OC`, the result was inactive.

Regarding `C1CCCNCC1`, the outcome was inactive. To `O=Cc1ccc(CO)o1` belongs “inactive”; to `CCc1cccc(O)c1`, “inactive”; to `Nc1cccc(N)n1`, “inactive”.

In the case of `CN1CCCC1=O`, the molecule was classed as inactive. The value for `CCCOC(=O)NCCCN(C)C` was “inactive”; that for `C=CC(=O)NCOCCCC` was “inactive”.
